{
  "source": "PubChem BioAssay AID504329",
  "about": "(Southern Research Specialized Biocontainment Screening …, 2011)",
  "note": "“And” between values parts separate entries of the source, which are not always exact repeats. Identical values can stand only once. About 1,000 (0.29%) of roughly 340,000 compounds were called active. These entries were drawn from the full list. Entries with a potency or affinity are not part of this list. Unmarked numbers belong to inactive results. Cut-off read from the data, not from the text of the source: inconclusive = inhibition above about 27% without an active follow-up result; inactive = below that.",
  "data": [
    {"experiment": "NS1A inhibition, H1N1 influenza, cell based functional assay (AID 504329)", "conditions": "percent inhibition, at 12.5 µM, hits give high values", "values": [
      {"smiles": "Cc1ccc(N=Nc2c(C)[nH]n(-c3ccccc3)c2=O)cc1Br", "inhibition": "2.46%"},
      {"smiles": "Cc1[nH]n(-c2ccccc2)c(=O)c1N=Nc1c(Cl)cccc1Cl", "inhibition": "-0.23%"},
      {"smiles": "Cc1[nH]n(-c2ccccc2)c(=O)c1N=Nc1ccccc1O", "inhibition": "27.8%"},
      {"smiles": "Nc1[nH]n(-c2ccccc2)c(=O)c1N=Nc1ccccc1", "inhibition": "20.9%"},
      {"smiles": "Cc1[nH]n(-c2ccccc2)c(=O)c1N=Nc1ccc(Cl)cc1", "inhibition": "1.98%"},
      {"smiles": "Cc1[nH]n(-c2ccccc2)c(=O)c1N=Nc1ccccc1", "inhibition": "-4.27%"},
      {"smiles": "Nc1[nH]n(-c2ccccc2)c(=O)c1N=Nc1ccc2c(c1)OCO2", "inhibition": "-20.9%"},
      {"smiles": "Cc1noc(C)c1CSc1nnc2scc(-c3ccccc3)n12", "inhibition": "0.06%"},
      {"smiles": "Cc1ccc(S(=O)(=O)NCCNC(=O)C2CCCNC2=O)cc1", "note": "(configuration not stated)", "inhibition": "-2.4%"},
      {"smiles": "NNC(=O)COc1cccc(C(F)(F)F)c1", "inhibition": "-3.83%"},
      {"smiles": "CC(C)CC(=O)C(=O)O", "inhibition": "1.46% and 3.24%"},
      {"smiles": "O=C(COC(=O)c1cccc(-n2cnnn2)c1)c1ccc(F)cc1", "inhibition": "-2.74%"},
      {"smiles": "Cc1ccccc1-c1cccc([C@@H]2C[C@H]3[C@H](CON3C)CN2S(=O)(=O)c2ccccc2C)c1", "inhibition": "-6.53%"},
      {"smiles": "Cc1ccc(S(=O)(=O)N2CCOCC2)cc1NC(=O)CNCc1ccccc1Cl", "inhibition": "-1.72%"},
      {"smiles": "O=C(CNCc1ccncc1)Nc1cc(S(=O)(=O)N2CCCCC2)ccc1Cl", "inhibition": "-4.7%"},
      {"smiles": "Cc1ccc(S(=O)(=O)N2CCOCC2)cc1NC(=O)CSc1ccccn1", "inhibition": "-3.06%"},
      {"smiles": "COc1ccccc1CNCC(=O)Nc1cc(S(=O)(=O)N2CCCCCC2)ccc1Cl", "inhibition": "2.82%"},
      {"smiles": "CS(=O)(=O)c1ccc(-c2cccc(NC(=O)COc3ccc(Cl)cc3)c2)nn1", "inhibition": "7.16%"},
      {"smiles": "Fc1ccc(Oc2nccc(-c3ccc(Cl)cc3)n2)cc1", "inhibition": "-2.98%"},
      {"smiles": "CCN(C[C@H]1N[C@@](CC)(C(=O)OC)[C@H]2C(=O)N(Cc3ccccc3)C(=O)[C@@H]12)C(=O)C1CCCCC1", "inhibition": "-2.32%"},
      {"smiles": "O=C(NNC(=O)c1ccccc1Br)c1ccc2nc[nH]c2c1", "inhibition": "22.1%"},
      {"smiles": "CCOC(=O)C1(CC)NC(c2ccc(N(C)C)cc2)C2C(=O)N(C)C(=O)C21", "note": "(configuration not stated)", "inhibition": "9.29%"},
      {"smiles": "CCOc1ccc2c(c1)-c1c(ssc1=S)C(C)(C)N2C(=O)c1ccco1", "inhibition": "1.84%"},
      {"smiles": "COc1ccc2c(c1)-c1c(ssc1=S)C(C)(C)N2S(=O)(=O)c1ccc(C)cc1", "inhibition": "17.8%"},
      {"smiles": "CCN(CC(=O)Nc1c(F)cccc1F)C(=O)CSc1ccccc1", "inhibition": "-8.64%"},
      {"smiles": "COc1ccc(/C=N/Nc2cc(OC)ncn2)cc1", "inhibition": "3.33%"},
      {"smiles": "COc1cccc(/C=N/Nc2c(Cl)cncc2Cl)c1O", "inhibition": "1.36%"},
      {"smiles": "COc1cccc(/C=N/Nc2cc(Cl)nc(C)n2)c1O", "inhibition": "-12.7%"},
      {"smiles": "Oc1ccccc1/C=N/Nc1ccnc(SCc2ccccc2)n1", "inhibition": "-3.79%"},
      {"smiles": "COc1cc(N/N=C/c2ccc(N(C)C)cc2)ncn1", "inhibition": "-5.63%"},
      {"smiles": "Clc1ccccc1/C=N/Nc1cc(N2CCOCC2)ncn1", "inhibition": "17.6%"},
      {"smiles": "Oc1ccccc1/C=N/Nc1cccc2cccnc12", "inhibition": "-0.48%"},
      {"smiles": "COc1ccc(/C=N/Nc2cc(N3CCOCC3)ncn2)c(OC)c1", "inhibition": "-0.39%"},
      {"smiles": "CCN(C(=O)COC(=O)Cc1c[nH]c2ccccc12)C1CCS(=O)(=O)C1", "note": "(configuration not stated)", "inhibition": "2.01%"},
      {"smiles": "Cc1ccc(NC(=O)CSc2nc3ccccc3c(=O)[nH]2)cc1[N+](=O)[O-]", "inhibition": "5.04%"},
      {"smiles": "COc1ccccc1NC(=O)NNC(=O)CCc1ccccc1", "inhibition": "-10.3%"},
      {"smiles": "COc1ccc(NC(=S)N(CCCN2CCOCC2)Cc2cn(C)c3ccccc23)cc1OC", "inhibition": "2.8%"},
      {"smiles": "COc1ccc(OCc2nnc(SCc3ccc(C(=O)O)cc3)o2)cc1", "inhibition": "5.27%"},
      {"smiles": "O=C(NC1CCCC1)C(c1ccc(F)cc1)N(C(=O)c1csnn1)c1ccccc1F", "note": "(configuration not stated)", "inhibition": "-6.01%"},
      {"smiles": "Cn1cc(CN2CCC(n3nccc3NC(=O)CCCc3ccccc3)CC2)cn1", "inhibition": "-14%"},
      {"smiles": "COc1ccc(-c2cc(C(=O)NCCN3CCOCC3)c3ccccc3n2)cc1OC", "inhibition": "23%"},
      {"smiles": "O=C(CSc1nnc(Nc2ccccc2)s1)Nc1cccc(S(=O)(=O)N2CCCCC2)c1", "inhibition": "-4.99%"},
      {"smiles": "CS(=O)(=O)Nc1ccccc1C(=O)OCC(=O)N1CCC(c2ccccc2)=N1", "inhibition": "-6.95%"},
      {"smiles": "Cc1ccc(S(=O)(=O)CCC(=O)Nc2nc(-c3ccccn3)cs2)cc1", "inhibition": "7.88%"},
      {"smiles": "O=C(CCS(=O)(=O)c1ccc(F)cc1)Nc1nc(-c2ccncc2)cs1", "inhibition": "-5.43%"},
      {"smiles": "O=C(CCS(=O)(=O)c1ccccc1)Nc1nc(-c2ccc(F)cc2)cs1", "inhibition": "-4.12%"},
      {"smiles": "O=C(CCS(=O)(=O)c1ccccc1)Nc1nc(-c2cccs2)cs1", "inhibition": "-56.6%"}
    ]}
  ]
}
